The full ranking holds about 59,000 sequences; the median of the read-out is about -0.00055, and the lowest 2% start at about -2. Shown is part of a subset that was picked to be rich in the lowest values.

Among the data in PubChem BioAssay AID1159506 (National Center for Advancing Translational Sciences (NCATS), 2015) are seed-corrected z-score values, retold here.

The test is described as follows: Identification of proteins required for the processing of the EWS-FLI1 nascent transcript.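 Further: robust z of luciferase light less the median z of siRNAs with the same seed.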 The conditions noted are these: TC32 Ewing sarcoma NR0B1-luc vs CMV-luc (EWS-FLI1 target promoter against control promoter), 48 h; screened at 20 nM (by protocol). In short, it runs like this:
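Parallel TC32-NR0B1-luc and TC32-CMV-luc reverse transfections with 20 nM siRNA in RPMI-1640/10% FBS, luciferase measured 48 h later. Seed-adjusted z-scores from normalized, z-score-MAD transformed data; AllStars negative and siGL4 controls on each plate.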
Turning to UCCAGGUCAAGGGUAACGG against KIF7, the seed-corrected z-score was -0.853.
The sequence AAAGAGGAAACGGUAGGCC against JAGN1 showed a seed-corrected z-score of -2.67.
Turning to UAAUGUACUUGAUCGCAGC against ASCL3, the seed-corrected z-score was -1.12.
With UGUGGAUGCGGCGAUGUUC against ZNF574 the figure was 0.836.
AUCUGGUUUACGGUUAUUC against MEF2C: the seed-corrected z-score was -2.53.
With UCACCUUGAAGCUAUAACC against ERCC3 the figure was 0.757.
UCUCUAAACAGGUCCCAAG against PDX1 yielded a seed-corrected z-score of 0.0859.
The same measure for UGUCGUCAAAGUAUAAUCG against ETV5: -2.12.
UAUAACUUGUCGGAAACGC against NPIPB3: the seed-corrected z-score was 0.406.
The same measure for UGUUCUUUAAGCCUUUCCA against BLOC1S5: -0.0488; for UCUGGUGAACGACUCUUGC against MGMT: 0.137; for AAAGUUGCUGGUGUGCUCC against NUTM1: -1.38.
With AAUGGUAAACUUGAUUUCA against TP53I11 the figure was 0.091; with UUCCUAAUAAACCCAGCGC against SOWAHD, -0.0823; with UUAGCUGCUCGGUAACUGG against EPB41, -2.39.
With UUGCGAACAUUGCCUGUGC against MEP1A the figure was 0.216; with UAAACAGGCACGAAGCUUC against RPAIN, -0.43.
In the case of UUAUUGACACGAAUACAUC against BTG3, the seed-corrected z-score is 0.565.
The same measure for AAGCAUGUUGGUAACCUCG against PLA2G3: -2.04.
With UUCAGCAUCUUUGUCGACC against RTFDC1 the figure was -0.168; with UCUGGAGUUCUCAUUAGAC against IRF7, 0.205; with UUCAUUAGCACAUAAGCGG against HENMT1, 0.665.
On to UAAAUAGCAAAUUGCAUAC against DNAJB3, for which the seed-corrected z-score came to 1.32.
The same measure for UCAAAGUCGAUUUCAAUCU against BRD4: -2.4.
With UGAUGAAGUAGGUCACGGC against SLC29A4 the figure was 0.41.
The same measure for AGAGUUGUUGUCAUCUUCC against CACNA1S: -0.313.
Regarding UUCUUUGCACGAAUGUCCG against PRPF6, the seed-corrected z-score worked out at -1.74.
The sequence UGAGCAUCCAUGCUGGGUA against ZNF688 showed a seed-corrected z-score of 0.0175.
Sequence AAGUUGUCAAACAAGCCCU against CHTF18 returned a seed-corrected z-score of -3.
The same measure for UCAGUGGAAGGAAUCCUCA against OR13C8: 1.06; for UGAUGUACUCCACUGAUGC against TFEC: -0.552; for UGCUGUUCAAGCGAAUGCC against DRG1: 0.745.
With UUGGUUAACUGGUCAAUCC against SLC40A1 the figure was -0.655; with UCUGCUCCCACAAUGAAAC against RPLP0, -2.42; with UGUAGAAUGAUCACCAACC against PCNX4, 0.471.
With UAUGGACCCAUCAUACUGG against CADM4 the figure was 0.833; with AUCUGGACCACUAUUUCUU against RSPH9, 0.909; with UCCCAGACUUUGACCAUGC against WDR38, -2.
Consider UACUGGUCUAGGAGGUAUG against ERRFI1, for which the seed-corrected z-score is -0.314.
The same measure for UCUCUAUCAGUUCUCUUGG against RBM20: -0.358.
UCUUUAUCACGGUCAAAUG against GPALPP1 yielded a seed-corrected z-score of -0.108.
AUCGUGCUCGCUUGGAUCC against LOC729083 came in with a seed-corrected z-score of -0.203.
With AAAUGGUCCAGCAAAUUCU against NPPA the figure was 0.589; with AAUAAGACUCCUAAAAUCC against OR2A25, -2.04; with UAUUGUUCUUGUCCUUUUG against TERF1, -0.319.
With UGAUCUACUAUGGUCCCUC against CPSF6 the figure was 0.287; with AUAGGUGUUGAUACGAGCC against SATB1, -0.199.
The same measure for UAUUUGGGUGGUUCAGUUG against NEK6: -0.0182; for UAAUCCUGACUUUCAAUUG against PAGE3: -0.446; for UUGUGGUAGAUGGGACUGG against DOK3: -3.05.
The sequence UCAAUUGAUUCCUCAAUUC against MCM6 registered a seed-corrected z-score of 0.575.
The same measure for UGAUGUACUGUGGAAGGUC against MAST3: -1.59; for UGUUCUAUAGGUAACACUC against ZNF559: -0.628; for UGUAUUAUGACCUUCGCUC against MORC4: -0.441.
The same measure for UGUUGUAGAAGGUAAACCC against CLRN3: -2.64; for UCAUCUUCUCCAACUUUUC against GINS2: 0.362; for AAGUUUAUGGACAAUUUCC against SMYD5: 0.313.
With UUUCAAUCCUUCCUCCUUA against IFNA7, the seed-corrected z-score is -0.487.
With UCAGUGCACGCAACUGUGU against TNXB the figure was 0.0625; with UCUUCAUUAGCUUCUUCAC against PLCXD2, 0.44; with UCAGCUAACUCUGUCUCUG against SNX19P3, -0.302.
The same measure for UUUGGUGAUAGGGUGCUCG against C5orf60: -3.47; for UCUCUAAAAGGUGUCUUGC against SH3RF2: 0.606.
With UUCGAUAUACCAGAACCGC against LPGAT1 the figure was -1.1.
UAUCUCCACAUACCCGUUC against INHBA: the seed-corrected z-score is -0.368.
The same measure for UUCCGUGUGAAACAGAUGG against ARMC4: 0.434.
